Composite z-score, composite Z-score and z-score data for 9 molecules are collected here from PubChem BioAssay.

SMILES strings stand for the structures. Calls of active or inactive are those of the source.

Assay [1] addresses Albumin (Bos taurus) (UniProt P02769). Kind of assay: bovine serum albumin binders on microarray, profiling panel, artefact control for SMM control protein annotation, biochemical, small-molecule microarray, Alexa647 label, 635/667 nm fluorescence (AID 1118).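 Further: score merges 667 nm emission intensity and signal-to-noise per printed compound spot.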 The settings on record: BSA-A647 binding, fluorescence 635 nm, higher = more signal.
Assay [2] can be described thus: small-molecule microarray binders of probe aXIP, primary screen, biochemical, NeuroSMM set, 635/667 nm fluorescence (AID 1119).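 Further: probe is the protein aXip251-270 applied at 1 µg/mL to compound-printed slides; binding of probe to printed compounds measured as 667 nm fluorescence plus signal to noise.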 The settings on record: higher = more signal, called active from +8 up or from −8 down.
Assay [3] can be described thus: small-molecule binders of probe aNOTCH3, primary screen, biochemical, small-molecule microarray, 635/667 nm fluorescence (AID 1120).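 Further: probe is a biotin-tagged antibody raised against NOTCH3 rather than NOTCH3 protein; score merges spot fluorescence near 667 nm with spot signal to noise.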 The settings on record: higher = more signal.
The nature of assay [4]: small-molecule binders of probe aNOTCH2, primary screen, biochemical, small-molecule microarray, 635/667 nm fluorescence (AID 1121).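 Further: score merges feature fluorescence read at 667 nm with its signal to noise.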 The settings on record: higher = more signal.
Assay [5] addresses Carbonic anhydrase 2 (Homo sapiens) (UniProt P00918). Kind of assay: CAII small-molecule binders, profiling panel, biochemical, small-molecule microarray, Alexa647-labelled CAII (AID 1122). The settings on record: CAII-A647 binding fluorescence, higher = more signal.
Assay [6] can be described thus: COS7 lysate on small-molecule microarray, probe aHis, 635 nm (AID 1123).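 Further: z-score combines 667nm fluorescence intensity with signal-to-noise per printed compound spot.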 The settings on record: COS7 cell lysate, fluorescence, higher = more signal.
The nature of assay [7]: compound binding in COS7 lysate, probe aLAP1, primary screen, cell lysate, small-molecule microarray (AID 1124).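 Further: lysate comes from COS7 cells expressing LAP1 and is applied at 0.3 µg/mL; score merges spot fluorescence near 667 nm with signal-to-noise over triplicate slides.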 As to conditions: probe aLAP1, fluorescence, higher = more signal.
Assay [8] relates to Sam68 (KHDRBS1). Kind of assay: Sam68 small-molecule binders, primary screen, biochemical, small-molecule microarray, 635 nm fluorescence (AID 1125).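 Further: score merges 667 nm channel intensity with signal to noise over triplicate slides.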 The settings on record: small-molecule microarray binding, higher = more signal.
Assay [9] has as its system Chordin-like protein 2 (CHRDL2). Kind of assay: CHRDL2 small-molecule binders, primary screen, biochemical, small-molecule microarray, 635 nm fluorescence (AID 1126).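 Further: printed compound slides probed with Chrdl2 protein at 4 µg/mL for 1 h at 4 C; score merges 667 nm emission intensity with signal to noise over three replicate slides.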 The settings on record: small-molecule microarray binding, fluorescence 635 nm; higher = more signal.
For assay [10], the target named is Concanavalin-A (Canavalia ensiformis) (UniProt P02866). Kind of assay: ConA small-molecule binders, primary screen, artefact control for SMM control protein annotation, biochemical, small-molecule microarray, Alexa647 label, 635 nm (AID 1127).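 Further: z combines 667 nm emission intensity with signal-to-noise across three replicate slides.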 As to conditions: ConA-A647 binding fluorescence, higher = more signal.
Concanavalin-A (Canavalia ensiformis), sequence (P02866 whole entry, looked up): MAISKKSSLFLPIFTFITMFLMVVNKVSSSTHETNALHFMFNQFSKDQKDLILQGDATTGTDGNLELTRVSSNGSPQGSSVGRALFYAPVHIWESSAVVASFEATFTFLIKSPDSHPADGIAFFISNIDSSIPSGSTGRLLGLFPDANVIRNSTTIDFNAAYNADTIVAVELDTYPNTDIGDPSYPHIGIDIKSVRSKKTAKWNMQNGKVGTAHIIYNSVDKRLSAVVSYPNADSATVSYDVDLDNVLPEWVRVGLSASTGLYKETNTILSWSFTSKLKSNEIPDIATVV
Assay [11] is described as follows: anti-His antibody binders, primary screen, artefact control for SMM control protein annotation, biochemical, small-molecule microarray, 635 nm fluorescence (AID 1128).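 Further: score merges feature fluorescence with signal-to-noise for each printed compound spot.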 As to conditions: anti-His Alexa647 antibody binding, higher = more signal.
The test system of assay [12] is Human papillomavirus type 1a E7 protein (residues 1-88). Kind of assay: HPV1a E7 small-molecule binders, primary screen, biochemical, small-molecule microarray, residues 1-88, 635 nm (AID 1129). As to conditions: small-molecule microarray binding, fluorescence 635 nm; higher = more signal.
The target in assay [13] is Focal adhesion kinase 1 (Homo sapiens) (UniProt Q05397). Kind of assay: small-molecule microarray binders of FAK, primary screen, biochemical, 635/667 nm fluorescence, BSA, DTT (AID 1130).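 Further: composite of spot emission at 667 nm and signal to noise over triplicate slides.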 As to conditions: PTK2 binding, 635 nm fluorescence, higher = more signal.
Focal adhesion kinase 1 (Homo sapiens), sequence (Q05397 whole entry, looked up): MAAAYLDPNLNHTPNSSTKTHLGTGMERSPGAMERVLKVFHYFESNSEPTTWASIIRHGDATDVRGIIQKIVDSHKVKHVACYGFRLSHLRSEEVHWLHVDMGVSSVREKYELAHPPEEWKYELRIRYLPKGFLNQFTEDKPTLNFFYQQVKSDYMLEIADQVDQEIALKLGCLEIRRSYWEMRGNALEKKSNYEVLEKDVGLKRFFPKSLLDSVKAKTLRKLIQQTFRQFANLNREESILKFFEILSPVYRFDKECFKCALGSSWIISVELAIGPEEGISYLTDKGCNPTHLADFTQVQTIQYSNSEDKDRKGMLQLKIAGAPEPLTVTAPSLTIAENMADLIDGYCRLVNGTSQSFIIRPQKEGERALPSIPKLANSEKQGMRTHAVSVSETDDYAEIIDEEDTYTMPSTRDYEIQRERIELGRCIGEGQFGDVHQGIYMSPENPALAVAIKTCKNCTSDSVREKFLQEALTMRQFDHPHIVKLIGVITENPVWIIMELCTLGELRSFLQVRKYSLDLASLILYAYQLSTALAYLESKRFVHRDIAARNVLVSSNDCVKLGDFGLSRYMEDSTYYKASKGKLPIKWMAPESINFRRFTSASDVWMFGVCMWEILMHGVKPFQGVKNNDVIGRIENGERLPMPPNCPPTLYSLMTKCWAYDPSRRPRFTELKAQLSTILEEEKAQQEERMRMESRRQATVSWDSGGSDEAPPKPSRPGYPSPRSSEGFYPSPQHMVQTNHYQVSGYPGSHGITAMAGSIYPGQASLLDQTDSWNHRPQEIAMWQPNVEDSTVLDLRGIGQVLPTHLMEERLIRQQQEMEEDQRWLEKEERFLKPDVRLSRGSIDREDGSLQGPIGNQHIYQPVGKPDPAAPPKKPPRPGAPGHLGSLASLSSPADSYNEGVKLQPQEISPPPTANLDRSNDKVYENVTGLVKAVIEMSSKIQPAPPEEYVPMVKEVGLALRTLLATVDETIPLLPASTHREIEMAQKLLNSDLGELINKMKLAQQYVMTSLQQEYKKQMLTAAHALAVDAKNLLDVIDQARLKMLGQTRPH
In assay [14] the test system is Fibrinogen (Alexa647-labelled). Kind of assay: fibrinogen binders on compound microarrays, profiling panel, artefact control for SMM control-protein annotation, biochemical, small-molecule microarray, 635/667 nm fluorescence (AID 1131).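 Further: z-score merges 667 nm fluorescence with per-spot signal-to-noise over triplicate slides.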 The settings on record: fibrinogen-A647 binding fluorescence, higher = more signal.
In assay [15] the target is Follistatin (Homo sapiens) (UniProt P19883). Kind of assay: follistatin binders on small-molecule microarrays, primary screen, biochemical, small-molecule microarray, 635/667 nm fluorescence (AID 1132). The settings on record: FST binding, 635 nm fluorescence, higher = more signal.
Follistatin (Homo sapiens), sequence (P19883 whole entry, looked up): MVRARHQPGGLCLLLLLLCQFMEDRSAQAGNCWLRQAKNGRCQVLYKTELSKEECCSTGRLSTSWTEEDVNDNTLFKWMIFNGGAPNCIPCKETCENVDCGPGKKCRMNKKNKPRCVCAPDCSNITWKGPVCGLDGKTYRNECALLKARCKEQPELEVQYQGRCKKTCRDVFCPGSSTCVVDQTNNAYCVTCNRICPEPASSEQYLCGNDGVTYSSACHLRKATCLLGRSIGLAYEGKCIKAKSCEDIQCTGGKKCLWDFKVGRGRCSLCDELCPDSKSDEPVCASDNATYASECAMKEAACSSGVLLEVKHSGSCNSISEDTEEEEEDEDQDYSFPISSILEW
Assay [16] has as its target Fibroblast growth factor 2 (Homo sapiens) (UniProt P09038). Kind of assay: FGF2 binders on small-molecule microarrays, primary screen, biochemical, small-molecule microarray, 635/667 nm fluorescence (AID 1133). The settings on record: small-molecule microarray binding, FGF2, fluorescence 635/667; higher = more signal.
Assay [17] in a line: mitochondrial membrane potential change in A549 cells, profiling panel, cell-based, JC-1 fluorescence, basal, 24 h, 100 nL (AID 1138).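 Further: A549 lung adenocarcinoma cells under basal conditions with no added stimulus; test concentration not given here.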 The settings on record: higher = more signal.
Assay [18] deals with Lefty1. Kind of assay: Lefty1 binders on small-molecule microarrays, primary screen, biochemical, small-molecule microarray, 635/667 nm fluorescence (AID 1139). As to conditions: small-molecule microarray binding, fluorescence 635/667; higher = more signal.
For assay [19], the system named is wheat germ agglutinin (Triticum aestivum), Alexa647-labelled. Kind of assay: wheat germ agglutinin binders on compound microarrays, profiling panel, artefact control for SMM control-protein annotation, biochemical, small-molecule microarray, 635/667 nm fluorescence (AID 1140).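 Further: score merges 667 nm feature emission with signal to noise over triplicate slides.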 The settings on record: WGA-A647 binding, 635 nm fluorescence, higher = more signal.
The target in assay [20] is Luciferin 4-monooxygenase (Photinus pyralis) (UniProt P08659). Kind of assay: firefly luciferase enzyme inhibitors, primary screen, biochemical, luminescence, purified enzyme, 2006 set (AID 1141).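 Further: cell-free assay with purified firefly luciferase at 100 ng per well in PBS; test concentration not given here.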 As to conditions: SteadyGlo luminescence, 30 min, higher = more signal, called active from +8 up or from −8 down.
Luciferin 4-monooxygenase (Photinus pyralis), sequence (P08659 whole entry, looked up): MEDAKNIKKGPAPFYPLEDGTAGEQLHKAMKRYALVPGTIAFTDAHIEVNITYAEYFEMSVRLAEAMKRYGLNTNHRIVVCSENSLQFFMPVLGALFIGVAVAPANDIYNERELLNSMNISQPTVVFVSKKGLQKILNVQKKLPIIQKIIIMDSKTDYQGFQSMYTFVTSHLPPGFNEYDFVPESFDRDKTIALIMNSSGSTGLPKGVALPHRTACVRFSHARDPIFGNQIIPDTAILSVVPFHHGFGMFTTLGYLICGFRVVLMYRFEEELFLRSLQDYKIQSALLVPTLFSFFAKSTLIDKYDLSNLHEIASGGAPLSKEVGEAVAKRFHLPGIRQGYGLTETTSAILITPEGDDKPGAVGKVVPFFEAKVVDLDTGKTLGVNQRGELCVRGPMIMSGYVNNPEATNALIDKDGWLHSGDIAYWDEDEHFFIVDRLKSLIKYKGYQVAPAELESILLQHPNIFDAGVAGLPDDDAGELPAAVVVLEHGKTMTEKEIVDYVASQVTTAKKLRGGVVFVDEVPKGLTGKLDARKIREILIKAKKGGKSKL

Fibroblast growth factor 2 (Homo sapiens), sequence (P09038 whole entry, looked up): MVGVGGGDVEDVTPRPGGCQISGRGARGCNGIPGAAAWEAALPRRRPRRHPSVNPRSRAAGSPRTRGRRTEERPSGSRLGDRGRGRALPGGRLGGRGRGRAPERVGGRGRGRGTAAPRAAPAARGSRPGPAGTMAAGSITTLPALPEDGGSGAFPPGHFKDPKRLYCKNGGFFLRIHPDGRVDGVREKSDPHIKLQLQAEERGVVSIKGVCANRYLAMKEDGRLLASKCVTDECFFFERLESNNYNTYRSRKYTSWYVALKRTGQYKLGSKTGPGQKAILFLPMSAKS
Albumin (Bos taurus), sequence (P02769 whole entry, looked up): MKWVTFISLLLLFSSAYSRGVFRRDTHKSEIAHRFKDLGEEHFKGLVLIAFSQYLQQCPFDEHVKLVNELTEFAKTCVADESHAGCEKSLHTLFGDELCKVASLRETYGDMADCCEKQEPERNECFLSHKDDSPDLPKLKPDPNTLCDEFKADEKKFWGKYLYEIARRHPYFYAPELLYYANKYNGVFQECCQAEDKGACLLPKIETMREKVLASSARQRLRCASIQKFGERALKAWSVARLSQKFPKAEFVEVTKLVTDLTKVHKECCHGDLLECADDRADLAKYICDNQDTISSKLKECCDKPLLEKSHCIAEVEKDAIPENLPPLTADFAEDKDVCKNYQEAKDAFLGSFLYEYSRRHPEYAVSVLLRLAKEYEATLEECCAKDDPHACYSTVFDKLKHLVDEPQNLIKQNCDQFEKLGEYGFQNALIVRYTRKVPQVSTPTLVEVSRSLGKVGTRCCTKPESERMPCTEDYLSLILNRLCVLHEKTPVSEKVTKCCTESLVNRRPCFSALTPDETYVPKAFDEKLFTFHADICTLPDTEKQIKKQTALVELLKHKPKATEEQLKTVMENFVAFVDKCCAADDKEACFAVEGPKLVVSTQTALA

With `C=CCNC(=O)[C@H]1[C@@H]2C(=O)O[C@@H](c3ccccc3)[C@@H](c3ccccc3)N2[C@@H](c2ccc(O)cc2)[C@]12C(=O)Nc1ccc(C#CCNC(N)=O)cc12`, the composite z-score was -0.273 in [1]; -0.174 in assay [3]; 0.12 in [4]; 0.78 in assay [5]; 0.789 in assay [6]; 0.0128 in [7]. Besides, the composite z-score was 0.213 in [8]; -1.02 in [9]; -0.649 in assay [10]; -1.09 in assay [11]; -0.572 in assay [12]; 0.199 in assay [13]. In addition, the composite z-score is -1.04 in assay [14]; 0.094 in assay [15]; -0.415 in assay [16]; -0.886 in assay [18]; -0.52 in assay [19]. Further, in [2], the composite Z-score is 0.593 (inactive). The figures for the z-score in assay [17] and in assay [20] were -0.171 and -1.25 (inactive), respectively.
With `CO[C@H]1COC(=O)[C@@H](OCc2ccccc2)C=C[C@H](C)[C@@H](OC)COC(=O)[C@H](OCc2ccccc2)C=C[C@@H]1C`, the composite z-score was -0.695 in [1]; -0.0682 in assay [3]; -0.179 in [4]; -0.516 in assay [5]; -0.838 in assay [6]; -0.885 in assay [7]. Also, the composite z-score was -0.693 in assay [8]; -0.51 in assay [9]; -0.218 in [10]; -0.12 in assay [11]; -0.0882 in [12]; 0.104 in assay [13]. In addition, the composite z-score was -0.305 in assay [14]; 0.266 in [15]; 0.552 in assay [16]; 0.67 in assay [18]; -0.244 in assay [19]. Moreover, in assay [2], the composite Z-score is -0.738 (inactive). In addition, the z-score in [17] is 1.99; in assay [20], -1.99 (inactive).
`C[C@@H]1NC(=O)[C@H](Cc2ccccc2)NC(=O)[C@@]23C(=O)N[C@@H](Cc4ccccc4)C2[C@H](C)[C@@]2(C)O[C@H]2C3/C=C/C/C=C\CNC1=O` (stereo not given in full): the composite z-score is 0.0296 in [1]; -0.0996 in assay [3]; 0.364 in assay [4]; 0.82 in [5]; -0.741 in assay [6]; -0.634 in assay [7]. Further, the composite z-score in assay [8] is -0.276; in assay [9] it was 0.399; in [10], -0.265; in assay [11] it was 0.0093; in [12], -1.79; in assay [13] it was -0.524. The composite z-score in assay [14] was -0.89; in assay [15] it was 0.216; in assay [16], 0.0447; in assay [18] it was 0.256; in assay [19], -0.906. The composite Z-score in assay [2] is 0.0437 (inactive). Besides, the z-score is -0.0521 in [17] and -0.0116 (inactive) in assay [20].
With `COC(=O)[C@@]1(Cc2ccccc2CN=[N+]=[N-])N=C(c2ccc(OCCCO)cc2)O[C@H]1c1ccccc1N=[N+]=[N-]`, the composite z-score was -0.0759 in assay [1]; -0.0164 in assay [3]; 0.215 in [4]; 0.569 in assay [5]; 1.33 in assay [6]; -0.507 in assay [7]. The composite z-score was 0.454 in assay [8]; -0.388 in [9]; 0.544 in assay [10]; -0.0307 in [11]; 0.339 in assay [12]; 1.96 in assay [13]. Moreover, the composite z-score in assay [14] was determined as 0.694; in assay [15], 0.832; in [16], 0.0085; in assay [18], 0.79; in assay [19] it was 0.727. Also, in assay [2], the composite Z-score is -0.22 (inactive). Further, the z-score in assay [17] is -0.403; in assay [20] it was -10.1 (active).
Turning to `COc1cc2c(cc1OC)CN(C(=O)[C@H]1[C@@H]3C(=O)O[C@@H](c4ccccc4)[C@@H](c4ccccc4)N3[C@@H](c3ccc(O)cc3)[C@]13C(=O)Nc1ccc(C#CC4(O)CCCCCC4)cc13)CC2`, the composite z-score in assay [1] was found to be 0.693; in assay [3] it was 0.974; in assay [4], 0.286; in assay [5], 0.774; in assay [6], 3.61; in assay [7], 0.876. Moreover, the composite z-score in assay [8] amounted to 1.29; in assay [9] it was 1.24; in assay [10], 1.13; in assay [11] it was 1.5; in assay [12], 1.23; in assay [13] it was 1.02. For the same molecule, the composite z-score was 0.86 in assay [14]; 1.28 in assay [15]; 1.71 in assay [16]; 0.59 in assay [18]; 1.31 in [19]. For the same molecule, the composite Z-score in assay [2] was 1.04 (inactive). For the same molecule, the z-score in assay [17] was -1.23; in assay [20] it was -0.409 (inactive).
With `Cc1ccc(S(=O)(=O)N2[C@@H](c3ccccc3)C(C(=O)O)=CC[C@H]2c2ccccc2)cc1`, the composite z-score in assay [1] is 0.508; in assay [3], -0.0647; in [4], -0.0771; in assay [5], 0.837; in [6], 2.33; in [7] it was 0.498. The composite z-score in assay [8] is 0.702; in assay [9], -0.439; in [10] it was 0.0991; in assay [11], -0.247; in assay [12], 0.699; in assay [13] it was 0.431. Further, the composite z-score is 0.175 in [14]; -0.12 in assay [15]; -0.158 in assay [16]; 0.0236 in assay [18]; 0.33 in [19]. For the same molecule, in assay [2], the composite Z-score was 1.47 (inactive). Besides, the z-score in [17] was -1.38; in assay [20], 0.838 (inactive).
In the case of `CCC(=O)[C@]12O[C@@]3([C@@H]4C(=O)OCC[C@@H]41)N(CC)C(C)=C(C(=O)OC)[C@@H](c1ccccc1)N3C2=O`, the composite z-score in [1] is -0.499; in assay [3], -0.122; in [4], -0.157; in assay [5], 0.828; in [6] it was -0.68; in assay [7], 0.448. In addition, the composite z-score in assay [8] is -0.516; in assay [9], 0.841; in assay [10], -0.0306; in [11], 1.41; in assay [12], -1.67; in [13], 0.335. In addition, the composite z-score was -0.62 in assay [14]; 0.754 in assay [15]; 0.111 in assay [16]; 0.373 in assay [18]; -0.0702 in [19]. For the same molecule, the composite Z-score in assay [2] is -0.302 (inactive). Besides, the z-score in [17] was -0.404; in assay [20], -0.533 (inactive).
Take `O=C(NCc1ccccc1)c1ccc(Br)cc1[N+](=O)[O-]`: the composite z-score was 0.311 in assay [1]; 0.116 in assay [3]; -0.0488 in assay [4]; 0.727 in assay [5]; 0.35 in [6]; -0.209 in [7]. The composite z-score was 0.604 in assay [8]; 0.446 in assay [9]; 0.899 in [10]; -0.26 in assay [11]; 0.292 in assay [12]; -0.1 in assay [13]. The composite z-score in [14] was -0.0828; in [15] it was 0.405; in assay [16], 0.465; in assay [18], 0.505; in [19], 0.352. Further, in assay [2], the composite Z-score is 0.047 (inactive). For the same molecule, the z-score was 0.543 in [17] and -0.941 (inactive) in assay [20].
`CN1C(=O)C2C=CC(C(O)C3CC=CCC3)N(Nc3ccccc3)C2C1=O` (stereo not given): the composite z-score in assay [1] was 0.598; in [3], 0.351; in [4], 0.0697; in [5] it was 0.715; in assay [6] it was 2.75; in assay [7], -0.147. In addition, the composite z-score was 1.3 in assay [8]; 0.912 in [9]; 0.955 in assay [10]; 0.674 in assay [11]; 1.14 in assay [12]; -0.198 in [13]. Further, the composite z-score in assay [14] came to 0.678; in assay [15], 1.28; in assay [16], 0.769; in assay [18] it was 1.29; in [19], 1.24. Also, the composite Z-score in assay [2] is -0.442 (inactive). The values for the z-score in assay [17] and in assay [20] were 0.883 and 0.864 (inactive), respectively.
